The full data set covers some 8,800 targets. This sample favours those with a hit. About 0.5% of all pairs of compound and target were hits. A number with no mark means an inactive call.
The targets below were run with C1=CC=C(C=C1)[C@H](COC2=CC3=C(C=C2)NC(=O)N3)NC(=O)C4=CC=CN(C4=O)CC5=CC(=C(C=C5)F)F (assay: log2 fold change, soluble protein after heating vs DMSO (PISA); higher = thermal stabilisation; K562 lysate, 10 uM; active = over 0.2 and 3.5 SD of the protein, either way, in both replicates (recomputed)).
Summary of the method: (§1)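 Soluble protein was defined as the supernatant remaining after 21,000xg for 90 min, following pooling of heated aliquots and adjustment to 0.5% NP-40 at 4°C. Before that, crude K562 extract at 1 mg/mL protein in PBS pH 7.4 with 1 mM MgCl2 was treated with 10 μM compound for 30 min and heated for 3 min across 48°C-58°C. Quantification used TMTpro 16plex LC-MS/MS with channel sums equalised, and values are log-two fold changes in thermal stability relative to solvent controls from duplicates.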
Sequence of UniProt Q6IBW4 (Q6IBW4 whole entry, looked up): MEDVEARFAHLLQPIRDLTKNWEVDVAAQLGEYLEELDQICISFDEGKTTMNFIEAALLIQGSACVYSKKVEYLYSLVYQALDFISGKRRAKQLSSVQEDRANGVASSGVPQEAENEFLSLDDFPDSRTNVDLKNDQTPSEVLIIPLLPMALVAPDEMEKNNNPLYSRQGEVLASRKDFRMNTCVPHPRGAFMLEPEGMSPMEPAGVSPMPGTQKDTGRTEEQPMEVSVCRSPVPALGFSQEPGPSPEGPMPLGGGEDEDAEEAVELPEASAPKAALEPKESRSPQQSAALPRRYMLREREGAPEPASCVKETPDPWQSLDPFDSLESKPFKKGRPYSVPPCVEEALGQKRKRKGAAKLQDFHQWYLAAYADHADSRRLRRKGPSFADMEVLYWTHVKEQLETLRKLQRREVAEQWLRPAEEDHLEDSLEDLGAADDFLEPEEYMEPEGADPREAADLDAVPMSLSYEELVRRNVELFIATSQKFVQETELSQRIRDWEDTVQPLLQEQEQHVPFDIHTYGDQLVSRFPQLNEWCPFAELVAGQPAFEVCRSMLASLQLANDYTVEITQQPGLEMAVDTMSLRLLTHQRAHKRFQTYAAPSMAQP
Sequence of UniProt P03928 (P03928 whole entry, looked up): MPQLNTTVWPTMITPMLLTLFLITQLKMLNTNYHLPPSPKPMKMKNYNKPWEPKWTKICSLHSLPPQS
Sequence of UniProt Q8NE18 (Q8NE18 whole entry, looked up): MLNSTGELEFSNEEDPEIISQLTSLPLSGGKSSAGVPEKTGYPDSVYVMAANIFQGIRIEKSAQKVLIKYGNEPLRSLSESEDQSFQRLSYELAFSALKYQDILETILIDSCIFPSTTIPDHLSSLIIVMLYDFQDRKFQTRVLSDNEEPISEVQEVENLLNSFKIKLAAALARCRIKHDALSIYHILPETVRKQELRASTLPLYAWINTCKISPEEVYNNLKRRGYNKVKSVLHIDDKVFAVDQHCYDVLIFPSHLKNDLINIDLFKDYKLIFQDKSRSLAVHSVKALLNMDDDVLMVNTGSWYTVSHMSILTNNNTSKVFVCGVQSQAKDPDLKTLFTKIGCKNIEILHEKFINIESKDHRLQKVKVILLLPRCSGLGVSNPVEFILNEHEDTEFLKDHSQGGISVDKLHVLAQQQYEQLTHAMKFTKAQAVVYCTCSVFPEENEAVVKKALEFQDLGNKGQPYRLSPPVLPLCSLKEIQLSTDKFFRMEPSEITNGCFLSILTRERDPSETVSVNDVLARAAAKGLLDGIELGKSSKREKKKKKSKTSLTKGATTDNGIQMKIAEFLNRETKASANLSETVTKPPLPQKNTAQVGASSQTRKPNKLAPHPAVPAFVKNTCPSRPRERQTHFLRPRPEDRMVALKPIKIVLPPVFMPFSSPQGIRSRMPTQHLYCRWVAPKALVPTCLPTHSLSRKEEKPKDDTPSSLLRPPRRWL
Sequence of UniProt B2RTY4 (B2RTY4 whole entry, looked up): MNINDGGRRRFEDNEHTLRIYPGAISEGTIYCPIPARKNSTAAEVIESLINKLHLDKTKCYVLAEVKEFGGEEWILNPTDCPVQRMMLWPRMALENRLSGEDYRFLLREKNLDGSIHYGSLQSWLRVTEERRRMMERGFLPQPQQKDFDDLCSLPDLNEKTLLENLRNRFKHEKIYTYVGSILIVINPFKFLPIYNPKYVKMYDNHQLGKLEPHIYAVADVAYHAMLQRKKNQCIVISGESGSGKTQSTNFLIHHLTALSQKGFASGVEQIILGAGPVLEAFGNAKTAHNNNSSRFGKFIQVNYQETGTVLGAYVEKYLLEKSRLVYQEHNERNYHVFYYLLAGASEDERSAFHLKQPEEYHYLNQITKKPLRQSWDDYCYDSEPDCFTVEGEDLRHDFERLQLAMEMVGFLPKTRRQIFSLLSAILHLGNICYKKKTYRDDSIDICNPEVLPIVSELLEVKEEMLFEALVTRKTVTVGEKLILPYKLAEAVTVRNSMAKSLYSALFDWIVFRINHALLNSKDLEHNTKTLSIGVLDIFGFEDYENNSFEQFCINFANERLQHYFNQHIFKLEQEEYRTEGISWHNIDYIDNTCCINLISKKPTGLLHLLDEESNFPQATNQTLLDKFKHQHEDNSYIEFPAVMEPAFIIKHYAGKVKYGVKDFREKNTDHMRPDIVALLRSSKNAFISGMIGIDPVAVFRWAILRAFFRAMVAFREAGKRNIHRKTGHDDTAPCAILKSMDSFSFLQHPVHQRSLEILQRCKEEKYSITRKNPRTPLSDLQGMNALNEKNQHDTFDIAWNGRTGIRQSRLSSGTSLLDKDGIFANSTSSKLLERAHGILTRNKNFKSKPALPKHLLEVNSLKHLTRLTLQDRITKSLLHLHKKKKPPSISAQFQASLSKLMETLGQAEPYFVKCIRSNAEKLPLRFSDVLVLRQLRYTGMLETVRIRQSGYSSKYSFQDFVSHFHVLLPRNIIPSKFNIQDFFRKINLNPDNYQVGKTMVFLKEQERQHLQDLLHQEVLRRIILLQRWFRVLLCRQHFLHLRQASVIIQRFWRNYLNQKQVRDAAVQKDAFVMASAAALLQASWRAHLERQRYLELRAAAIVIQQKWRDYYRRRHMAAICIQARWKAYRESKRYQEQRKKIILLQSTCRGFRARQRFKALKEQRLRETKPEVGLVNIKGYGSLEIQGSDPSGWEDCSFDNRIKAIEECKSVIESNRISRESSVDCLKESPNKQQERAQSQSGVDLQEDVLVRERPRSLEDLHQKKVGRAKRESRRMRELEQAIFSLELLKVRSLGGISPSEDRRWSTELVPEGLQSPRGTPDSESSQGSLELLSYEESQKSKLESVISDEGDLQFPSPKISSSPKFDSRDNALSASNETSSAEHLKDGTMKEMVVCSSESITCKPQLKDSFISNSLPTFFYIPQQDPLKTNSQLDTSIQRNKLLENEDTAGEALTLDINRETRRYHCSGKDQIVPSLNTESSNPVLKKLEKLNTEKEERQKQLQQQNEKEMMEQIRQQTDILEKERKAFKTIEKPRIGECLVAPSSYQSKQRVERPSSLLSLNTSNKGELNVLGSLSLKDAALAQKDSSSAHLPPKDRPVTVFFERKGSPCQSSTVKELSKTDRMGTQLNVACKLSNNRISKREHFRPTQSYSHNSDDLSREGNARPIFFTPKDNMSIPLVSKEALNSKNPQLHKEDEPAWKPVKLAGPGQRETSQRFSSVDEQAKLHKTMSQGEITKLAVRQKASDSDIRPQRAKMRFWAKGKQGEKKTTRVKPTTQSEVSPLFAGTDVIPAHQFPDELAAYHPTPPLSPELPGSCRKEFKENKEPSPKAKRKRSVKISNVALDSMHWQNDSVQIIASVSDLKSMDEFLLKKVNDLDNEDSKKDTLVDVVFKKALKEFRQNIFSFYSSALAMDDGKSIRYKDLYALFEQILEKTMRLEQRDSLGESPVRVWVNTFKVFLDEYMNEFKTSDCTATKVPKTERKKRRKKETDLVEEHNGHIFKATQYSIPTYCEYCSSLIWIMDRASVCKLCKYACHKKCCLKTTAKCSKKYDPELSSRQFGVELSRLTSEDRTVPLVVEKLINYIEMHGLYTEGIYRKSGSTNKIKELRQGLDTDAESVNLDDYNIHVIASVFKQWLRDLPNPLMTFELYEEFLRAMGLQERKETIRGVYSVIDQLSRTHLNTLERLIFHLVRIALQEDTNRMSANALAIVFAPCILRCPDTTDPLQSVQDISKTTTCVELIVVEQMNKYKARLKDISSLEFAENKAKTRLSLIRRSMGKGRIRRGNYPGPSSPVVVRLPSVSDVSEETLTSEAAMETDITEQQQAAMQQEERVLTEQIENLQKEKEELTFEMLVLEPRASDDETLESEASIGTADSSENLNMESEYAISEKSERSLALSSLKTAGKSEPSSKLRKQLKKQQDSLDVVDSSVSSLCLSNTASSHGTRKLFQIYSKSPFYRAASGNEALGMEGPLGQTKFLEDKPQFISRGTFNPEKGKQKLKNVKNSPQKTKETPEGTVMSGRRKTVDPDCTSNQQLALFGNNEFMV
Sequence of UniProt Q9NZT2 (Q9NZT2 whole entry, looked up): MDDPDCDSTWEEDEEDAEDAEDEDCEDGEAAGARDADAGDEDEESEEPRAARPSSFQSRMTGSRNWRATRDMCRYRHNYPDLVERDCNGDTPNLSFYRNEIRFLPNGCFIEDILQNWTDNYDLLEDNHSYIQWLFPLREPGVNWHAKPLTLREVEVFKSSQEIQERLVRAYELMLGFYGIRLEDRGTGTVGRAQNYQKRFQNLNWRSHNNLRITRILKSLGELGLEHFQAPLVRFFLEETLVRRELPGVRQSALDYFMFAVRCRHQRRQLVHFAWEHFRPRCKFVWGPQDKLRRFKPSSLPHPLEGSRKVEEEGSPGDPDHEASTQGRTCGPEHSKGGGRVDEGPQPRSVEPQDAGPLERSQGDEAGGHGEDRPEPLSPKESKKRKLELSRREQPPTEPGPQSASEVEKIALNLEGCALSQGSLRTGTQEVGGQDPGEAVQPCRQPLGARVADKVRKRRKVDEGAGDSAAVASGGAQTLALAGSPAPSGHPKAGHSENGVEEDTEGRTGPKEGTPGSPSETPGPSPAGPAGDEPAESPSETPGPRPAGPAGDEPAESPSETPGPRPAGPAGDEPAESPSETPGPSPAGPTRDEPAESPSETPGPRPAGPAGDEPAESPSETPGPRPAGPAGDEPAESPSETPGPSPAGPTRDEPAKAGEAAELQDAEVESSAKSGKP
Sequence of UniProt Q9NZJ9 (Q9NZJ9 whole entry, looked up): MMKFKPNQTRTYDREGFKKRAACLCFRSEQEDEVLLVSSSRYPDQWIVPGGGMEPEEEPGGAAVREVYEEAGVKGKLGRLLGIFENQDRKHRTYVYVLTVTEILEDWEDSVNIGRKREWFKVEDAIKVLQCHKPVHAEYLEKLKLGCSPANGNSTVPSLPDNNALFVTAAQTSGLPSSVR
Sequence of UniProt Q9UDX5 (Q9UDX5 whole entry, looked up): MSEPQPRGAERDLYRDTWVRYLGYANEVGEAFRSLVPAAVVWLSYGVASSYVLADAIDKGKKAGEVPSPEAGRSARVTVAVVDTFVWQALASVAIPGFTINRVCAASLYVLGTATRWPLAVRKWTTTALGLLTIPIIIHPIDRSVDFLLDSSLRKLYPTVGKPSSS
Target OSBPL1A (UniProt Q9BXW6) has a log2 fold change of -0.089.
Work on NCAPH2 (UniProt Q6IBW4) yielded a log2 fold change of 0.027.
Target MYO10 (UniProt Q9HD67) has a log2 fold change of -0.122.
MRPL51 (UniProt Q4U2R6) showed a log2 fold change of -0.001.
OGFR (UniProt Q9NZT2) gave a log2 fold change of -0.016.
Work on MYO9A isoform 4 (UniProt B2RTY4) yielded a log2 fold change of -0.124.
NPLOC4 (UniProt I3L3I1) showed a log2 fold change of -0.041.
Work on MTCH2 (UniProt Q9Y6C9) yielded a log2 fold change of 0.013.
NUDT4 isoform 2 (UniProt Q9NZJ9) gave a log2 fold change of 0.009.
Work on MT-ATP8 (UniProt P03928) yielded a log2 fold change of -0.057.
For NARF (UniProt Q9UHQ1), the log2 fold change was -0.023.
Work on PAXBP1 (UniProt Q9Y5B6) yielded a log2 fold change of -0.004.
Target PAN2 isoform 2 (UniProt Q504Q3) has a log2 fold change of -0.108.
NDUFS1 isoform 2 (UniProt P28331) was tested, and the log2 fold change was 0.009.
Target NFAT5 isoform 5 (UniProt O94916) has a log2 fold change of 0.12.
MYLK (UniProt Q15746) showed a log2 fold change of -0.038.
With NSUN7 (UniProt Q8NE18) the log2 fold change was -0.144.
For P2RY1 (UniProt P47900), the log2 fold change was -0.153.
Target PANK2 (UniProt Q9BZ23) has a log2 fold change of 0.024.
NUP93 (UniProt Q8N1F7) showed a log2 fold change of -0.054.
NR2F2 (UniProt P24468) was tested, and the log2 fold change was -0.082.
For N4BP2 (UniProt Q86UW6), the log2 fold change was 0.024.
PAGE4 (UniProt O60829) gave a log2 fold change of 0.024.
With MTFP1 (UniProt Q9UDX5) the log2 fold change was 0.005.
NRIP1 (UniProt P48552) gave a log2 fold change of 0.058.
With NFATC4 isoform 2 (UniProt Q14934) the log2 fold change was -0.077.

These targets were tested with CC1=C(SC2=C1C(=N[C@H](C3=NN=C(N32)C)CC(=O)N)C4=CC=C(C=C4)Cl)C in the same assay as above.
Summary of the method: as §1
For OSBPL1A (UniProt Q9BXW6), the log2 fold change was 0.007.
NCAPH2 (UniProt Q6IBW4) was tested, and the log2 fold change was -0.001.
MYO10 (UniProt Q9HD67) was tested, and the log2 fold change was 0.104.
MRPL51 (UniProt Q4U2R6) showed a log2 fold change of -0.053.
For OGFR (UniProt Q9NZT2), the log2 fold change was 0.001.
MYO9A isoform 4 (UniProt B2RTY4) was tested, and the log2 fold change was -0.047.
Work on NPLOC4 (UniProt I3L3I1) yielded a log2 fold change of 0.2.
MTCH2 (UniProt Q9Y6C9) showed a log2 fold change of 0.001.
NUDT4 isoform 2 (UniProt Q9NZJ9) gave a log2 fold change of -0.011.
MT-ATP8 (UniProt P03928) gave a log2 fold change of 0.052.
NARF (UniProt Q9UHQ1) showed a log2 fold change of -0.005.
PAXBP1 (UniProt Q9Y5B6) was tested, and the log2 fold change was -0.026.
PAN2 isoform 2 (UniProt Q504Q3) showed a log2 fold change of 0.086.
With NDUFS1 isoform 2 (UniProt P28331) the log2 fold change was -0.003.
NFAT5 isoform 5 (UniProt O94916) gave a log2 fold change of -0.028.
Work on MYLK (UniProt Q15746) yielded a log2 fold change of -0.161.
Work on NSUN7 (UniProt Q8NE18) yielded a log2 fold change of -0.046.
With P2RY1 (UniProt P47900) the log2 fold change was 0.163.
With PANK2 (UniProt Q9BZ23) the log2 fold change was 0.081.
NUP93 (UniProt Q8N1F7) gave a log2 fold change of -0.017.
Target NR2F2 (UniProt P24468) has a log2 fold change of -0.117.
In the case of N4BP2 (UniProt Q86UW6), the log2 fold change is reported as 0.04.
PAGE4 (UniProt O60829) gave a log2 fold change of -0.11.
MTFP1 (UniProt Q9UDX5) gave a log2 fold change of -0.058.
NRIP1 (UniProt P48552) showed a log2 fold change of 0.112.
Work on NFATC4 isoform 2 (UniProt Q14934) yielded a log2 fold change of 0.015.

Each target was assayed with CC1=C2C(=CC=C1)N=C(N(C2=O)C3=CC=CC=C3C)CN4C=NC5=C(N=CN=C54)N in the same assay as above.
Summary of the method: as §1
Target NCAPH2 (UniProt Q6IBW4) has a log2 fold change of 0.035.
Target MYO10 (UniProt Q9HD67) has a log2 fold change of 0.165.
Target MRPL51 (UniProt Q4U2R6) has a log2 fold change of 0.043.
OGFR (UniProt Q9NZT2) gave a log2 fold change of 0.012.
For MYO9A isoform 4 (UniProt B2RTY4), the log2 fold change was 0.094.
MTCH2 (UniProt Q9Y6C9) was tested, and the log2 fold change was -0.006.
With NUDT4 isoform 2 (UniProt Q9NZJ9) the log2 fold change was 0.01.
For MT-ATP8 (UniProt P03928), the log2 fold change was 0.082.
Target PAPOLG (UniProt Q9BWT3) has a log2 fold change of 0.064.
Work on NARF (UniProt Q9UHQ1) yielded a log2 fold change of 0.017.
Work on PAXBP1 (UniProt Q9Y5B6) yielded a log2 fold change of 0.026.
Work on PAN2 isoform 2 (UniProt Q504Q3) yielded a log2 fold change of -0.004.
For NDUFS1 isoform 2 (UniProt P28331), the log2 fold change was 0.022.
With NFAT5 isoform 5 (UniProt O94916) the log2 fold change was 0.009.
Target MYLK (UniProt Q15746) has a log2 fold change of -0.008.
Work on NSUN7 (UniProt Q8NE18) yielded a log2 fold change of 0.06.
Work on MYBL2 (UniProt P10244) yielded a log2 fold change of -0.01.
Target NUDT6 (UniProt P53370) has a log2 fold change of -0.222.
MXRA7 (UniProt P84157) was tested, and the log2 fold change was -0.05.
With PANK2 (UniProt Q9BZ23) the log2 fold change was -0.021.
For NUP93 (UniProt Q8N1F7), the log2 fold change was -0.006.
Target N4BP2 (UniProt Q86UW6) has a log2 fold change of 0.064.
PAGE2B (UniProt Q5JRK9) gave a log2 fold change of -0.031.
MTFP1 (UniProt Q9UDX5) was tested, and the log2 fold change was 0.03.
Work on NFATC4 isoform 2 (UniProt Q14934) yielded a log2 fold change of 0.

— the supplement of paper PMC10849652
